Measurements reported in the supplement of paper PMC6522484.
± gives the standard deviation of the averaged measurements.

How the values were obtained:
[1] = system: DLD1; assay: cell viability (CellTiter-Glo) relative to plate median (fraction of plate median); higher = more viable cells; conditions: 5 µM; treatment time 24 h; reporter: 7TFP
In short: (§1)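 Per-well firefly luciferase or CellTiterGlo luminescence, normalised to the plate median, is what is reported. It was measured in colorectal cancer cells with stable lentiviral TCF/Wnt firefly luciferase reporters after a 24 h treatment with library compounds at a final 5 µM. The mean of two independent replicates is given.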

[2] = system: HCT116; assay: as above; conditions: 5 µM; treatment time 24 h; reporter: TCF4/Wnt
In short: as §1

[3] = system: SW480; assay: as above; conditions: 5 µM; treatment time 24 h; reporter: 7TFP
In short: as §1

[4] = system: DLD1; assay: TCF/Wnt firefly luciferase reporter signal relative to plate median (fraction of plate median); higher = higher Wnt reporter signal; conditions: 5 µM; treatment time 24 h; reporter: 7TFP
In short: as §1

[5] = system: SW480; assay: as above; conditions: 5 µM; treatment time 24 h; reporter: 7TFP
In short: as §1

With CC(=O)Nc1nnc(S(N)(=O)=O)s1 the cell viability [1] was 0.981 ± 0.055, the cell viability [2] was 0.907 ± 0.11 and the cell viability [3] was 0.989 ± 0.016. The “TCF/Wnt firefly luciferase reporter signal” value [4] was 0.865 ± 0.044 and the “TCF/Wnt firefly luciferase reporter signal” value [5] was 1.09 ± 0.092.

C[C@H]1[C@H](C)CC[C@]2(C(=O)O)CC[C@]3(C)C(=CC[C@@H]4[C@@]5(C)C[C@@H](O)[C@H](O)[C@@](C)(CO)[C@@H]5[C@H](O)C[C@]43C)[C@H]12 was tested, and the cell viability [1] was 1.01 ± 0.048, the cell viability [2] was 1.09 ± 0.099 and the cell viability [3] was 0.985 ± 0.0085. The “TCF/Wnt firefly luciferase reporter signal” value [4] was 0.919 ± 0.05 and the “TCF/Wnt firefly luciferase reporter signal” value [5] was 1.045 ± 0.0071.

O=C(CC(=O)c1ccccc1)c1ccccc1 showed a cell viability [1] of 0.972 ± 0.069, a cell viability [2] of 0.82 ± 0.026 and a cell viability [3] of 1.03. The “TCF/Wnt firefly luciferase reporter signal” value [4] was 1.15 ± 0.021 and the “TCF/Wnt firefly luciferase reporter signal” value [5] was 1.17 ± 0.057.

CCn1nc(C(=O)O)c(=O)c2cc3c(cc21)OCO3 showed a cell viability [1] of 1.01 ± 0.035, a cell viability [2] of 0.972 ± 0.015 and a cell viability [3] of 0.988 ± 0.088. For the same compound, the “TCF/Wnt firefly luciferase reporter signal” value [4] was 1 ± 0.11 and the “TCF/Wnt firefly luciferase reporter signal” value [5] was 0.875 ± 0.14.

COc1ccc(CN(CCN(C)C)c2ccccn2)cc1 gave a cell viability [1] of 1.07 ± 0.057, a cell viability [2] of 1.01 ± 0.14 and a cell viability [3] of 1.08 ± 0.021. For the same compound, the “TCF/Wnt firefly luciferase reporter signal” value [4] was 0.96 ± 0.071 and the “TCF/Wnt firefly luciferase reporter signal” value [5] was 1.13 ± 0.014.

Oc1ccc(Cl)c2cccnc12 was tested, and the cell viability [1] was 1.025 ± 0.0071, the cell viability [2] was 0.988 ± 0.032 and the cell viability [3] was 1.02 ± 0.021. For the same compound, the “TCF/Wnt firefly luciferase reporter signal” value [4] was 0.935 ± 0.069 and the “TCF/Wnt firefly luciferase reporter signal” value [5] was 1.09 ± 0.042.

O=C1C=CC(=C(c2ccc(O)cc2)c2ccc(O)cc2)C=C1 gave a cell viability [1] of 0.99 ± 0.057, a cell viability [2] of 0.944 ± 0.018 and a cell viability [3] of 1.01 ± 0.035. For the same compound, the “TCF/Wnt firefly luciferase reporter signal” value [4] was 0.851 ± 0.038 and the “TCF/Wnt firefly luciferase reporter signal” value [5] was 0.93 ± 0.099.

CCCCC(=O)O[C@]1(C(=O)CO)[C@@H](C)C[C@H]2[C@@H]3CCC4=CC(=O)C=C[C@]4(C)[C@@]3(F)[C@@H](O)C[C@@]21C gave a cell viability [1] of 1.04 ± 0.021, a cell viability [2] of 1.15 ± 0.028 and a cell viability [3] of 0.987 ± 0.047. For the same compound, the “TCF/Wnt firefly luciferase reporter signal” value [4] was 0.868 ± 0.011 and the “TCF/Wnt firefly luciferase reporter signal” value [5] was 0.942 ± 0.22.

Compound C[C@@H]1C/C=C/C=C/C=C/C=C/[C@H](O[C@@H]2O[C@H](C)[C@@H](O)[C@H](N)[C@@H]2O)C[C@@H]2O[C@](O)(C[C@@H](O)C[C@H]3O[C@@H]3/C=C/C(=O)O1)C[C@H](O)[C@H]2C(=O)O has a cell viability [1] of 1.03 ± 0.08, a cell viability [2] of 0.915 ± 0.13 and a cell viability [3] of 0.987 ± 0.019. The “TCF/Wnt firefly luciferase reporter signal” value [4] was 0.921 ± 0.033 and the “TCF/Wnt firefly luciferase reporter signal” value [5] was 0.962 ± 0.028.

Work on CC(C)CCCCCCCCC1CC(=O)NC(CCC(=O)O)C(=O)NC(CC(C)C)C(=O)NC(CC(C)C)C(=O)NC(C(C)C)C(=O)NC(CC(=O)O)C(=O)NC(CC(C)C)C(=O)NC(CC(C)C)C(=O)O1 (stereo not given) [Surfactin B1] yielded a cell viability [1] of 0.959 ± 0.072, a cell viability [2] of 0.925 ± 0.018 and a cell viability [3] of 0.962 ± 0.038. The “TCF/Wnt firefly luciferase reporter signal” value [4] was 0.92 ± 0.21 and the “TCF/Wnt firefly luciferase reporter signal” value [5] was 1.01 ± 0.015.

With CCCCCCCC/C=C/CCCCCCCCOP(=O)([O-])OCC[N+](C)(C)C the cell viability [1] was 0.984 ± 0.052, the cell viability [2] was 0.886 ± 0.2 and the cell viability [3] was 1.02 ± 0.03. For the same compound, the “TCF/Wnt firefly luciferase reporter signal” value [4] was 0.986 ± 0.034 and the “TCF/Wnt firefly luciferase reporter signal” value [5] was 0.982 ± 0.018.

With COc1c2occc2c(OC)c2c(=O)cc(C)oc12 the cell viability [1] was 0.99 ± 0.057, the cell viability [2] was 0.969 ± 0.14 and the cell viability [3] was 0.989 ± 0.016. For the same compound, the “TCF/Wnt firefly luciferase reporter signal” value [4] was 1.2 ± 0.099 and the “TCF/Wnt firefly luciferase reporter signal” value [5] was 1.12 ± 0.042.

Compound OC(Cn1cncn1)(Cn1cncn1)c1ccc(F)cc1F has a cell viability [1] of 0.889 ± 0.033, a cell viability [2] of 0.883 ± 0.069 and a cell viability [3] of 0.9295 ± 0.0064. The “TCF/Wnt firefly luciferase reporter signal” value [4] was 1.09 ± 0.028 and the “TCF/Wnt firefly luciferase reporter signal” value [5] was 1.01 ± 0.054.

CN[C@H](CC(=O)O)C(=O)O gave a cell viability [1] of 0.99 ± 0.028, a cell viability [2] of 0.966 ± 0.049 and a cell viability [3] of 0.957 ± 0.0042. The “TCF/Wnt firefly luciferase reporter signal” value [4] was 1.02 ± 0.014 and the “TCF/Wnt firefly luciferase reporter signal” value [5] was 0.85 ± 0.045.

CCN(CC)C(=O)N1CCN(C)CC1 showed a cell viability [1] of 0.9275 ± 0.0035, a cell viability [2] of 0.89 ± 0.079 and a cell viability [3] of 1.03 ± 0.021. The “TCF/Wnt firefly luciferase reporter signal” value [4] was 0.981 ± 0.098 and the “TCF/Wnt firefly luciferase reporter signal” value [5] was 1.09 ± 0.021.

Compound COc1ccc2cc1Oc1ccc(cc1)C[C@H]1c3cc(c(OC)cc3CCN1C)Oc1c(OC)c(OC)cc3c1[C@H](C2)N(C)CC3 has a cell viability [1] of 1.04 ± 0.13, a cell viability [2] of 0.897 ± 0.15 and a cell viability [3] of 1.215 ± 0.0071. The “TCF/Wnt firefly luciferase reporter signal” value [4] was 0.948 ± 0.025 and the “TCF/Wnt firefly luciferase reporter signal” value [5] was 0.889 ± 0.071.

Compound O=c1c(O)c(-c2ccccc2)oc2ccccc12 has a cell viability [1] of 0.992 ± 0.026, a cell viability [2] of 0.961 ± 0.069 and a cell viability [3] of 1 ± 0.027. The “TCF/Wnt firefly luciferase reporter signal” value [4] was 1.1 ± 0.16 and the “TCF/Wnt firefly luciferase reporter signal” value [5] was 0.977 ± 0.1.

For CC(=O)S[C@@H]1CC2=CC(=O)CC[C@]2(C)[C@H]2CC[C@@]3(C)[C@@H](CC[C@@]34CCC(=O)O4)[C@H]12, the cell viability [1] was 1.11 ± 0.014, the cell viability [2] was 0.97 ± 0.04 and the cell viability [3] was 1.06 ± 0.064. For the same compound, the “TCF/Wnt firefly luciferase reporter signal” value [4] was 0.878 ± 0.15 and the “TCF/Wnt firefly luciferase reporter signal” value [5] was 0.955 ± 0.016.

With NS(=O)(=O)c1cc(C(=O)O)c(NCc2ccco2)cc1Cl the cell viability [1] was 0.993 ± 0.0099, the cell viability [2] was 1.04 and the cell viability [3] was 1.09 ± 0.042. For the same compound, the “TCF/Wnt firefly luciferase reporter signal” value [4] was 1.095 ± 0.0071 and the “TCF/Wnt firefly luciferase reporter signal” value [5] was 1.13 ± 0.057.

Compound CC(=O)OCC(OC(C)=O)C(OC(C)=O)C(OC(C)=O)C(OC(C)=O)C(COC(C)=O)OC(C)=O (stereo not given) has a cell viability [1] of 1.06 ± 0.071, a cell viability [2] of 1 ± 0.066 and a cell viability [3] of 1.045 ± 0.0071. The “TCF/Wnt firefly luciferase reporter signal” value [4] was 0.987 ± 0.047 and the “TCF/Wnt firefly luciferase reporter signal” value [5] was 0.96 ± 0.037.

For COC(=O)C[C@H]1C(C)(C)[C@@H](OC(C)=O)[C@@H]2CC3=C4CC(=O)O[C@@H](c5ccoc5)[C@]4(C)CC[C@@H]3[C@@]1(C)C2=O, the cell viability [1] was 0.9945 ± 0.0078, the cell viability [2] was 1.045 ± 0.0071 and the cell viability [3] was 0.963 ± 0.018. For the same compound, the “TCF/Wnt firefly luciferase reporter signal” value [4] was 0.993 ± 0.067 and the “TCF/Wnt firefly luciferase reporter signal” value [5] was 0.95 ± 0.041.

For COC(=O)C[C@H]1C(C)(C)C(=O)[C@@H]2CC3=C(CC[C@]4(C)C3=CC(=O)O[C@H]4c3ccoc3)[C@@]1(C)C2=O, the cell viability [1] was 0.96 ± 0.032, the cell viability [2] was 0.979 ± 0.058 and the cell viability [3] was 0.944 ± 0.018. For the same compound, the “TCF/Wnt firefly luciferase reporter signal” value [4] was 0.782 ± 0.35 and the “TCF/Wnt firefly luciferase reporter signal” value [5] was 0.954 ± 0.029.

Work on COc1ccccc1N1CCN(CCCNc2cc(=O)n(C)c(=O)n2C)CC1 yielded a cell viability [1] of 0.938 ± 0.037, a cell viability [2] of 0.885 ± 0.018 and a cell viability [3] of 0.93 ± 0.025. The “TCF/Wnt firefly luciferase reporter signal” value [4] was 1.03 ± 0.05 and the “TCF/Wnt firefly luciferase reporter signal” value [5] was 0.953 ± 0.081.

COc1ccccc1OCCNCC(O)COc1cccc2[nH]c3ccccc3c12 (stereo not given) gave a cell viability [1] of 1.05 ± 0.22, a cell viability [2] of 1.06 ± 0.078 and a cell viability [3] of 1.1. For the same compound, the “TCF/Wnt firefly luciferase reporter signal” value [4] was 1.21 ± 0.085 and the “TCF/Wnt firefly luciferase reporter signal” value [5] was 1.075 ± 0.0071.

In the case of O=C1NC(Cc2ccc(O)cc2)C(=O)N2CCCC12 (stereo not given) [Cyclo(tyrosylprolyl)], the cell viability [1] is reported as 0.935 ± 0.0085, the cell viability [2] is reported as 0.928 ± 0.023 and the cell viability [3] is reported as 0.9425 ± 0.0021. The “TCF/Wnt firefly luciferase reporter signal” value [4] was 0.768 ± 0.15 and the “TCF/Wnt firefly luciferase reporter signal” value [5] was 0.959 ± 0.028.

Compound C[N+]1(C)[C@@H]2CC[C@H]1C[C@@H](OC(=O)C(O)c1ccccc1)C2 (stereo not given in full) has a cell viability [1] of 1.08 ± 0.035, a cell viability [2] of 0.941 ± 0.079 and a cell viability [3] of 1.085 ± 0.0071. The “TCF/Wnt firefly luciferase reporter signal” value [4] was 1.1 ± 0.042 and the “TCF/Wnt firefly luciferase reporter signal” value [5] was 1.01 ± 0.15.

COC(=O)CC[C@@H](C)[C@H]1CC[C@H]2[C@@H]3[C@H](O)C[C@@H]4C[C@H](O)CC[C@]4(C)[C@H]3C[C@H](O)[C@]12C showed a cell viability [1] of 0.98 ± 0.0099, a cell viability [2] of 1.06 and a cell viability [3] of 1.005 ± 0.0071. For the same compound, the “TCF/Wnt firefly luciferase reporter signal” value [4] was 1.21 ± 0.014 and the “TCF/Wnt firefly luciferase reporter signal” value [5] was 1.09 ± 0.092.

O=CN(O)CCCC(NC(=O)C(CO)NC(=O)C1COC(c2ccccc2O)=N1)C(=O)NCCC(=O)NC1CCCN(O)C1=O (stereo not given) [Oxachelin] was tested, and the cell viability [1] was 0.9715 ± 0.0092, the cell viability [2] was 1.07 ± 0.16 and the cell viability [3] was 1.03 ± 0.059. For the same compound, the “TCF/Wnt firefly luciferase reporter signal” value [4] was 1.11 ± 0.021 and the “TCF/Wnt firefly luciferase reporter signal” value [5] was 1.03 ± 0.085.

Nc1ccc(/N=N/c2ccccc2)c(N)n1 was tested, and the cell viability [1] was 1.1 ± 0.2, the cell viability [2] was 1.07 ± 0.035 and the cell viability [3] was 1.1 ± 0.035. For the same compound, the “TCF/Wnt firefly luciferase reporter signal” value [4] was 1.285 ± 0.0071 and the “TCF/Wnt firefly luciferase reporter signal” value [5] was 1.3 ± 0.028.
